Assay outcomes deposited in PubChem BioAssay by National Center for Advancing Translational Sciences (NCATS).
Sampled rows, rich in hits. Any-hit rate of the full collection: about 21%.
CHX counter: counter-screen hit for Shiga toxin inhibitors, cycloheximide; max response, %; AID 2314; 300,000 tested, 12% active; cell reporter, cycloheximide protein synthesis inhibition counterscreen; in the data active = max response mostly above about 13%, no sharp cut-off; inactive = mostly below about 14%; also: read at 38.3 µM for the half of the compounds with a filed dose; 0% is about no effect
Pf growth 48h: P. falciparum growth inhibition at 48 hours (one generation). AID 504832. 310,000 tested, 5.9% active. P. falciparum luciferase growth in erythrocytes, 48 h. Potency, µM (doses to about 28.7 µM), for inactives: top-dose activity change, negative = inhibition, hits mostly inhibitors; active = well fitted inhibition curve with a large enough effect; inconclusive = small, poorly fitted or top-dose-only effect, or another doubt; inactive = no such curve, though single readings can be large or run the other way; also: potency is read from the fitted curve at half-maximal effect; % is scaled to controls: 0 for no effect and ±100 for the full control effect
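Compounds are pin-transferred into medium, infected erythrocytes (2% hematocrit, 0.1% parasitemia final) are added, and plates sit one parasite generation at 37 C in 5% CO2. Detection reagent is then added and luminescence measured.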
Shiga inhibitor: Shiga toxin inhibition; AID 2315; 290,000 tested, 9.2% active; inhibition, % at 38.7 µM; Vero cells, Shiga toxin protein synthesis inhibition reporter; in the data active = inhibition mostly above about 28%, no sharp cut-off; inactive = mostly below about 43%; also: 0% is about no effect
Pf growth 96h: inhibits malaria parasite growth, 96 h; P. falciparum luciferase reporter growth, 96 h; Potency, µM (series often up to 28.7 µM), for the others: at the highest dose activity change, negative = inhibition, hits mostly inhibitors; 320,000 tested, 6.9% active; active = well fitted inhibition curve with a large enough effect; inconclusive = small, poorly fitted or top-dose-only effect, or another doubt; inactive = no such curve, though single readings can be large or run the other way; also: potency is read from the fitted curve at half-maximal effect; % is scaled to controls: 0 for no effect and ±100 for the full control effect
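Plates of compound plus infected erythrocytes (2% hematocrit, 0.05% parasitemia final) incubate 96 hours, 37 C, 5% CO2. Detection reagent added; reduced luminescence from the parasites' luciferase reporter flags inhibition.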
NS1 function inh: influenza NS1 inhibition. Potency, µM (titrated, usually from 46.1 µM), for the others: at the top dose activity, positive = more growth. 270,000 tested, 0.4% active; also: potency is read from the fitted curve at half-maximal effect; actives are rising curves; nearly all actives have a fitted effect of over 50% in size
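OD600 was taken as the measure of yeast growth restored by compound in an NS1-expressing S. cerevisiae strain. Cells had been washed out of glucose medium and diluted 1:100 into galactose -URA medium, pH 6.0.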
SARS PLP yeast: SARS-CoV PLP inhibition in yeast; S. cerevisiae expressing SARS-CoV PLpro, growth rescue; Potency, µM (titrated, usually from 32.9 µM), without a hit: at the top dose activity, positive = growth rescue, actives largely listed as activators; 330,000 tested, 0.19% active; also: potency is read from the fitted curve at half-maximal effect; 0% is about no effect; nearly all actives have a fitted effect of over 55% in size
Starred values were filed as active, the others as inactive; i = inactive; ? = inconclusive; nt = no result shown; [ ] = dose if it differs, or a comment. Unless noted, calls follow the shape of the full dose curve.

SMILES	CHX counter	Pf growth 48h	Shiga inhibitor	Pf growth 96h	NS1 function inh	SARS PLP yeast
COc1cc(/C=N/N=C(/N)c2nonc2N)cc(Br)c1OCc1ccccc1C	11	?	-9	nt	-4%	-7%
COc1ccc(NC(=O)c2sc3ncn(CC(=O)N4CCN(c5ccccn5)CC4)c(=O)c3c2C)c(OC)c1	-2	1%	-15	24%	4%	1%
Cc1cc(C)cc(NC(=O)CCc2c(C)nn(-c3ccc(N4CCCCC4)nn3)c2C)c1	48*	34%	51*	8%	1%	-3%
Cc1ccc(-c2cc(C(=O)O)c3ccccc3n2)c(C)c1	18*	-6%	5	19%	7%	1%
COc1ccc(C=NNC(=O)c2ccccc2OCc2ccc(F)cc2)c(OC)c1	nt	nt	nt	nt	nt	-2%
CC(=O)c1ccc2noc(-c3ccc(C)cc3)c2c1	14	400%	26	?	nt	-4%
NC(=O)c1ccc(C(F)(F)F)cn1	-2	7%	-5	1%	6%	-1%
CCOC(=O)C(C)Sc1nnc(Cc2cc(=O)[nH]c(=O)[nH]2)n1-c1ccc(OCC)cc1 (stereo not drawn)	-1	nt	-7	9.3µM*	5%	-4%
CC[C@H]1C(c2cccc(Cl)c2)=NN(c2ccccc2)[C@@H]1CO	16	nt	i	nt	nt	nt
CC(C)Cc1ccc(S(=O)(=O)NCC2CCCO2)cc1 (stereo not drawn)	-3	9%	13	-4%	-12%	-5%
CCN(C(=O)CCCC(=O)N(CC)c1ccccc1)c1ccccc1	-2	-2%	-5	?	-7%	7%
Nc1ccn(Cc2ccc(F)cc2)n1	5	11%	-20	4%	?	-1%
O=[N+]([O-])c1cc([As](=O)(O)c2ccc(O)c([N+](=O)[O-])c2)ccc1O	5	4.7µM*	-8	2.9µM*	2%	-1%
COc1ccc(CNC(=O)CSc2cccc3cccnc23)cc1	12	-7%	11	5%	-33%	1%
Nc1nc(NC(=O)c2ccc(Cl)cc2)nn1-c1ccccc1	17*	42%	33	253%	17%	6%
COc1ccc(CCNC2CC(=O)N(CCc3ccccc3)C2=O)cc1OC (stereo not drawn)	-3	nt	-11	19%	-3%	-13%
Cc1cc(C(=O)NC2CCCCC2)c(C)n1-c1ccc(F)cc1	46*	50%	77*	0%	-7%	-5%
COc1cccc(CNC(=O)CCC2CCCN(C(=O)c3csc(C(C)C)n3)C2)c1 (stereo not drawn)	0	1%	17	13µM*	-1%	1%
COc1cccc(NC(=O)CN(C)S(=O)(=O)/C=C/c2ccccc2)c1	nt	?	nt	16%	nt	6%
COc1ccccc1C(=O)Nc1ccnn1C1CCN(Cc2ccc3nonc3c2)CC1	7	?	3	?	2%	-3%
CCOc1ccc(CNc2nnnn2C)cc1	-2	-24%	nt	-8%	4%	?
COc1ccc(C(C(=O)NCc2ccccc2)N(C(=O)c2snc(C(N)=O)c2N)c2ccccc2OC)cc1OC (stereo not drawn)	0	10µM*	-12	-15%	-4%	0%
C#CCOCCOCCOCCNc1nc(N2CCOCC2)nc(N2CCN(C(=O)Cn3cc(CC(C)O)nn3)CC2)n1 (stereo not drawn)	-4	17%	-12	?	-7%	-1%
O=C(CSC1=NCCS1)Nc1nc2c(s1)CCCC2	39*	31%	99*	?	?	5%
CCOC(=O)CSc1nnc(-c2cc(OC)c(OC)c(OC)c2)o1	-2	1%	-5	41%	2%	0%
SMILES	CHX counter	Pf growth 48h	Shiga inhibitor	Pf growth 96h	NS1 function inh	SARS PLP yeast
CC(C)OC(=O)C1Cc2ccccc2CN1S(=O)(=O)c1cccs1 (stereo not drawn)	9	?	30	?	4%	1%
Cc1cc(/C=C(/C#N)c2nc3ccccc3[nH]2)c(C)n1-c1ccccc1C(=O)O	4	8.3µM*	-8	19%	nt	7%
COc1cccc(OCC(=O)NNC(=O)C(=O)Nc2ccc(OC)cc2OC)c1	7	1%	-3	-4%	5%	1%
CCOC(=O)C1=C(C)NC(C)=C(C(=O)OCC)C1/C=C/c1ccccc1OC	5	9.3µM*	-6	?	-2%	19%
CCOCCCn1c(C)nc2c(c1=O)c1nc3ccccc3nc1n2CCC1=CCCCC1	1	?	21	2.6µM*	?	?
CC(=O)COC(=O)c1ccc2noc(-c3ccccc3)c2c1	14*	28%	59*	39%	8%	-1%
CCC(=O)Nc1ccc(NC(=S)NC(=O)c2oc3ccccc3c2C)cc1	-3	-15%	-7	-22%	-4%	9%
O=CN1CCN(C(=O)COc2ccc(Cl)cc2Br)CC1	-3	32%	-7	7%	3%	-13%
COc1ccc(NC(=O)Cc2c(F)cccc2Cl)cc1	31*	28%	62*	38%	3%	0%
CC(NCc1ccc(Cl)cc1)C(O)c1ccccc1 (stereo not drawn)	1	2.6µM*	-11	3.7µM*	12%	-2%
COc1cccc(CNC(=O)C2CCCN(S(=O)(=O)c3c(C)[nH]c(=O)[nH]c3=O)C2)c1 (stereo not drawn)	4	13%	25	nt	-6%	-7%
COc1cccc(C(=O)CSc2nnnn2C2CCCCC2)c1	28*	nt	59*	67%	-34%	-55%
COCCCN(Cc1ccco1)C(=O)Cn1ncc2c([nH]c3ccccc32)c1=O	-3	?	-9	?	?	-1%
O=C(NC1CCCC1)C(c1ccccc1)N(Cc1ccco1)C(=O)Cc1cccs1 (stereo not drawn)	-3	-9%	-12	7%	8%	-23%
Cc1cccc(/C=N\NC(=O)c2sccc2-n2cccc2)c1	65*	39%	114*	76%	-2%	4%
Cc1cc(C)c(S(=O)(=O)NCc2nc3nc(C)cc(C)n3n2)c(C)c1	-3	-7%	-5	12µM*	-2%	0%
Cc1ccc(C(C(=O)NC2CCCC2)N(C(=O)CCC(=O)Nc2cc(C)on2)c2ccccc2)cc1 (stereo not drawn)	-1	-13%	-7	-2%	1%	-12%
O=C(N/N=C\c1cccs1)c1sccc1-n1cccc1	24	?	35	13µM*	nt	-2%
CC1=NN(S(=O)(=O)c2ccc(Cl)cc2Cl)C(=O)c2ccccc2O1	12*	-12%	2	-11%	-67%	0%
CC(=O)O[C@]1(C(C)=O)CC[C@H]2[C@@H]3C=C(Cl)C4=CC(=O)[C@@H]5C[C@@H]5[C@]4(C)[C@H]3CC[C@@]21C	nt	11µM*	nt	8.5µM*	nt	-3%
